The values below come from PubChem BioAssay (Tox21).

Inconclusive results are not listed. Calls of active or inactive are those of the source. Unless noted, the call rests on the fitted dose curve; in most records, active means well fitted curve in the direction sought with a large enough effect in the repeat runs; inconclusive means weak or mixed curves; inactive means no such curve, though single readings can be large; an effect the other way counts as inactive or inconclusive.

Assay [1] is described as follows: qHTS assay to identify small molecule antagonists of the estrogen receptor alpha (ER-alpha) signaling pathway using the BG1 cell line in the presence of 0.1 nM 17-beta-estradiol - cell viability counter screen (AID 1259241). Further: nearly all actives have a fitted effect of over 40% in size. In short, it runs like this: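 The cell line endogenously expresses full-length ER-alpha and carries four EREs driving luciferase. Cells are cultured 5 days hormone-free, treated 22 hr with compounds and 0.1 nM estradiol, then viability is read by fluorescence.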
(Quantitative high-throughput screening tests each substance at several concentrations.)

A short description of assay [2]: qHTS assay to identify small molecule antagonists of the androgen receptor (AR) signaling pathway using the MDA cell line in the presence of 0.5 nM R1881 - cell viability counter screen (AID 1259242). Further: nearly all actives have a fitted effect of over 45% in size. In short, it runs like this: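 Fluorescence from CellTiter-Fluor, which reports protease activity of live cells, was read 30 min after reagent addition to MDA-kb2 cells that had been incubated 16 hr with compound and 0.5 nM R1881.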

Assay [3] is described as follows: qHTS assay to identify small molecule HDAC inhibitors (AID 1259364). Further: nearly all actives have a fitted effect of over 45% in size. Further: potency means the concentration at half of the fitted maximal effect. An outline of the steps: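 Endogenous HDAC class I/II activity was measured in wild-type HCT-116 cells by HDAC-Glo luminescence after 2 h compound treatment.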
Assay [4] in a line: qHTS assay to identify small molecule agonists of the sonic hedgehog signaling (Shh) pathway - cell viability counter screen (AID 1259366). Further: nearly all actives have a fitted effect of over 50% in size. In short, it runs like this:
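Viability measured fluorometrically (CellTiter-Fluor, 1hr, 37C) in 3T3 Gli1-Luc reporter cells after 23hr compound exposure within a 24hr incubation at 37C/5% CO2.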

Assay [5] in a line: qHTS assay to identify small molecule antagonists of the sonic hedgehog signaling (Shh) pathway - cell viability counter screen (AID 1259367). Further: nearly all actives have a fitted effect of over 55% in size. An outline of the steps:
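Cells: 3T3 Gli1-Luc, 2,000/well, 4 hr pre-incubation. Compounds in DMSO, then conditioned medium. Incubation 24 hr, 37C, 5% CO2. CellTiter-Fluor at 23 hr, 1 hr, fluorescence.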

A short description of assay [6]: qHTS assay to identify small molecule agonists of the sonic hedgehog signaling (Shh) pathway (AID 1259368; calls by dose curve; further: nearly all actives have a fitted effect of over 15% in size; further: potency means the concentration at half of the fitted maximal effect). In short, it runs like this:
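Luminescent signal was taken as a measure of Gli1-controlled luciferase expression in stably transfected NIH/3T3-derived cells that had been treated for 24 hr with compounds delivered in DMSO.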

Assay [7] can be described thus: qHTS assay to identify small molecule antagonists of the sonic hedgehog signaling (Shh) pathway (AID 1259369; calls by dose curve; further: nearly all actives have a fitted effect of over 45% in size; further: potency means the concentration at half of the fitted maximal effect). An outline of the steps: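 Screening used 3T3Gli1-Luc cells at 2,000 per well, compounds delivered in DMSO, and conditioned medium as agonist stimulus; plates incubated 24hr at 37 C and 5% CO2 before a 30min luciferase step.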
Assay [8] concerns the target Estrogen receptor beta (Homo sapiens) (UniProt Q92731). The experiment in a line: qHTS assay to identify small molecule agonists of the estrogen receptor beta (ER-beta) signaling pathway (AID 1259377; active means well fitted activation curve with a large enough effect in the signal ratio in the repeat runs, not every such curve was filed as active; the % refers to the signal ratio; further: potency means the concentration at half of the fitted maximal effect). An outline of the steps:
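A UAS-controlled beta-lactamase reporter in ER-beta-UAS-bla HEK293T cells reports receptor activation. Compounds act for 16 hr at 37C in 2% charcoal-stripped serum, and a FRET substrate is read by fluorescence after 2 hours.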

A short description of assay [9]: qHTS assay to identify small molecule agonists of the androgen receptor (AR) signaling pathway in the presence of an antagonist - cell viability counter screen (AID 1259379). Further: nearly all actives have a fitted effect of over 25% in size. Further: potency means the concentration at half of the fitted maximal effect. An outline of the steps: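 In MDA-kb2 cells (human breast carcinoma, MMTV-luciferase), compounds at 15 concentrations plus 3.0uM nilutamide; 16 hr, 37C, 0% CO2; CellTiter-Fluor fluorescence read for viability.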

The nature of assay [10]: qHTS assay to identify small molecule agonists of the estrogen receptor beta (ER-beta) signaling pathway - cell viability counter screen (AID 1259380). Further: nearly all actives have a fitted effect of over 30% in size. An outline of the steps: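 Viability of ER-beta-UAS-bla HEK293T cells was determined by CellTiter-Glo luminescence following 16 hr treatment with test compounds at 37C.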
Assay [11] can be described thus: qHTS assay to identify small molecule antagonists of the estrogen receptor beta (ER-beta) signaling pathway - cell viability counter screen (AID 1259382).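 Further: HEK293T cells carrying ER-beta-UAS-bla reporter stimulated with estradiol; series mostly up to about 92 µM; nearly all actives have a fitted effect of over 55% in size.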 An outline of the steps:
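Tox21 10K library tested in qHTS format on ER-beta-bla HEK293T cells stimulated with 1nM E2; 16 hr treatment at 37C. Same-well CellTiter-Glo luminescence served as the cell viability measure.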

Assay [12] is described as follows: qHTS assay to identify small molecule agonists or antagonists of the thyroid stimulating hormone receptor (TSHR) signaling pathway - wild type cell line counter screen (AID 1259384; calls by dose curve). In short, it runs like this: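 Counter screen in untransfected Hek293: compounds (15-point titration, triplicate) plus phosphodiesterase inhibitor Ro20-1724 added after 18 h plating; 30 min RT. Intracellular cAMP via competitive d2/cryptate immunoassay, 1 h incubation.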

Assay [13] has as its target Thyrotropin receptor (Homo sapiens) (UniProt P16473). The experiment in a line: qHTS assay to identify small molecule antagonists of the thyroid stimulating hormone receptor (TSHR) signaling pathway (AID 1259385; calls by dose curve; further: nearly all actives have a fitted effect of over 20% in size). In short, it runs like this: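 Antagonist mode: compound-treated TSHR-expressing HEK293 cells were stimulated with 1.5 ng/mL TSH (final) in presence of Ro20-1724 for 30 min at RT. HTRF cAMP detection after 1 h; each compound tested at 15 concentrations, triplicate.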

Assay [14] in a line: qHTS assay to identify small molecule HDAC inhibitors - cell viability counter screen (AID 1259365). Further: series mostly up to about 92 µM; nearly all actives have a fitted effect of over 50% in size. In short, it runs like this: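 Viability readout: CellTiter-Glo luminescence. Wild-type HCT-116 cells, 2hr compound treatment following overnight attachment at 37 C.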
Assay [15] deals with Estrogen receptor (Homo sapiens) (UniProt P03372). Put plainly: qHTS assay to identify small molecule agonists of the estrogen receptor alpha (ER-alpha) signaling pathway in the presence of an antagonist (AID 1259383; calls by dose curve; further: top concentration of the series differs between compounds; nearly all actives have a fitted effect of over 15% in size). In short, it runs like this: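 In VM7Luc4E2 cells, 4,000 per well, compounds at 15 concentrations were co-incubated 22hr at 37C with 10.0nM final ICI-182,780. Luminescence from the stably transfected 4×ERE-luciferase reporter was recorded 30min after ONE-Glo addition.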
Chain of Estrogen receptor (Homo sapiens) (P03372 whole entry, looked up): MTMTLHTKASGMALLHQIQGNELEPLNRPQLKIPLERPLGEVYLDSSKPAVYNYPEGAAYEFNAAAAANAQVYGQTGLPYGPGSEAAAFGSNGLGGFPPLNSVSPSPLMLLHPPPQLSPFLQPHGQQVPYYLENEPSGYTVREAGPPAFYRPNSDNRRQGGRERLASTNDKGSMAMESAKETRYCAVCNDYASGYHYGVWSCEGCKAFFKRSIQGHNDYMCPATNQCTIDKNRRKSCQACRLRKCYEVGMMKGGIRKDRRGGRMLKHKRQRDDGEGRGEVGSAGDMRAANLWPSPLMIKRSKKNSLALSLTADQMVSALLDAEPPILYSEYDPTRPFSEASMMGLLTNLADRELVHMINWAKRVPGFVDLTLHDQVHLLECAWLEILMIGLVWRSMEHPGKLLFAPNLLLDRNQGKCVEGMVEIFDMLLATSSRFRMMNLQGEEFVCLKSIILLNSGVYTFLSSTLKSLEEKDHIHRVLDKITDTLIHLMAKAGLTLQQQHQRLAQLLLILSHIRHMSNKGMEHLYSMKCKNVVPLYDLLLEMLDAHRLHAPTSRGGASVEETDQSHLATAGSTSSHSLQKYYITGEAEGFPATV

Assay [16] has the same target. Put plainly: qHTS assay to identify small molecule antagonists of the estrogen receptor alpha (ER-alpha) signaling pathway using the BG1 cell line in the presence of 0.1 nM 17-beta-estradiol (AID 1259244). Further: nearly all actives have a fitted effect of over 50% in size. Further: potency means the concentration at half of the fitted maximal effect. In short, it runs like this:
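Quantitative high-throughput screen in VM7Luc4E2 cells: compound plus 0.1 nM E2 (final), 22 h, 37C, 5% CO2; ONE-Glo added, 30 min room temperature, luminescence measured.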

Assay [17] deals with Estrogen receptor beta (Homo sapiens) (UniProt Q92731). Put plainly: qHTS assay to identify small molecule antagonists of the estrogen receptor beta (ER-beta) signaling pathway (AID 1259378; active means well fitted inhibition curve with a large enough effect in the signal ratio in the repeat runs, not every such curve was filed as active; the % refers to the signal ratio). An outline of the steps:
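Antagonist mode: compounds added to beta-lactamase reporter HEK293T ER-beta-UAS cells stimulated with E2 (1nM final), 16 hr at 37C. LiveBLAzer B/G FRET substrate, 2 hours room temperature, fluorescence read-out.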

Chain of Estrogen receptor beta (Homo sapiens) (Q92731 whole entry, looked up): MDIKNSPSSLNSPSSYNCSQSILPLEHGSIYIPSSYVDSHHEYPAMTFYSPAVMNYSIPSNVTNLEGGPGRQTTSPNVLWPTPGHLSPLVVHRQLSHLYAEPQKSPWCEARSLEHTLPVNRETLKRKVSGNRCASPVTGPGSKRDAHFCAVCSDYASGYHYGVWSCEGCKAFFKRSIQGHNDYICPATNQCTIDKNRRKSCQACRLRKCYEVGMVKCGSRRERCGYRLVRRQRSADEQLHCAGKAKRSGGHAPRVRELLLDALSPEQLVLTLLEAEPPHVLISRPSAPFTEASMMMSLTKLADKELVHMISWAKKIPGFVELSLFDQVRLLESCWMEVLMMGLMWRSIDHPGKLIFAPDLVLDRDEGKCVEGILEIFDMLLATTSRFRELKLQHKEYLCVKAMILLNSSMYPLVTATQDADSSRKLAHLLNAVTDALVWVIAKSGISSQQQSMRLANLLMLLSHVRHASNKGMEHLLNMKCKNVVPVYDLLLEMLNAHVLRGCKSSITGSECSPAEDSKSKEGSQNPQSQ
Chain of Thyrotropin receptor (Homo sapiens) (P16473 whole entry, looked up): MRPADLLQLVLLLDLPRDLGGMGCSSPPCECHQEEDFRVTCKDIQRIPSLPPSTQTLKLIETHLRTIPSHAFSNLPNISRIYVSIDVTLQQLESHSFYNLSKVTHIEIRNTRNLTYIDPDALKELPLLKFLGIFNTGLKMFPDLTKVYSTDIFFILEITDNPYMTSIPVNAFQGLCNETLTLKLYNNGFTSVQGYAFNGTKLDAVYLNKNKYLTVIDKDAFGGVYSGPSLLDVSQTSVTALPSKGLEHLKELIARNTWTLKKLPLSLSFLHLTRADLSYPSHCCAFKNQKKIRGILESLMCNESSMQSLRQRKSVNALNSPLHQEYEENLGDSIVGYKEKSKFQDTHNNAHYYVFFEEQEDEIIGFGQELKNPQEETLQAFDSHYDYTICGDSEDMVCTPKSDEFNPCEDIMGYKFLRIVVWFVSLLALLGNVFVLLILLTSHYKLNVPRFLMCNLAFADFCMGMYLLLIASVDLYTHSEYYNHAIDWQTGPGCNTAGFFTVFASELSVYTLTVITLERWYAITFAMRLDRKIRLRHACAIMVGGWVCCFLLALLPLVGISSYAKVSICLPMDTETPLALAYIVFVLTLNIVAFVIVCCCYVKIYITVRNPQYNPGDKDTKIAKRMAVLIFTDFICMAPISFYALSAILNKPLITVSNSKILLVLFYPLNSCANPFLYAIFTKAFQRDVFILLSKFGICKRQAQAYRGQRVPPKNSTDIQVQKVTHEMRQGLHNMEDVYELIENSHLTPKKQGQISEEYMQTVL

As for `CO[C@@H]1COCC[C@@H]1N[C@@H]1CC[C@@](C(=O)N2CCc3ncc(C(F)(F)F)cc3C2)(C(C)C)C1`, the Potency result in assay [1], in [2], in [3], in [4], in assay [5] and in assay [6] was “inactive” each time. Moreover, the Potency entry in assay [7], in [8], in assay [9], in assay [10], in [11] and in [13] was “inactive” in each case. Besides, the outcome in [12] was inactive.
Regarding `Nc1ncnc2c1ncn2[C@@H]1O[C@H](CO)[C@@H](O)[C@H]1O`, the Potency result in assay [2], in [4], in assay [5], in [6], in [7] and in assay [8] was “inactive” throughout. Moreover, the Potency result in assay [9], in [10], in [11], in assay [15] and in assay [13] was “inactive” each time. In addition, in [14], the compound was called inactive.
In the case of `O=C1c2ccccc2C(=O)C1c1ccc2ccccc2n1`, the Potency entry in assay [1], in assay [2], in [4], in [7], in [8] and in assay [9] was “inactive” throughout. In addition, the Potency entry in [10], in assay [11] and in assay [13] was “inactive” each time. Besides, the Potency in assay [3] was 1.91 µM (active); in [6] it was 0.121 µM (active). Also, the call in assay [14] and in [12] was inactive.
In the case of `COc1cc(CNC(=O)CCCC/C=C/C(C)C)ccc1O`, the Potency entry in assay [2], in [4], in assay [5], in assay [6], in assay [7] and in assay [9] was “inactive” throughout. The Potency entry in [11], in assay [15] and in [13] was “inactive” throughout. Moreover, in assay [16], the Potency is 59.5 µM (active). Also, the compound was classed as inactive in [14] and in [12].
Consider `C=C[Si]1(C)O[Si](C)(C=C)O[Si](C)(C=C)O[Si](C)(C=C)O1` (stereo unspecified), for which the Potency entry in assay [1], in [2], in assay [3], in assay [4], in assay [6] and in assay [8] was “inactive” throughout. The Potency entry in assay [9], in assay [10], in assay [11] and in assay [13] was “inactive” in each case. Also, the Potency in assay [7] was 30.6 µM (active). For the same compound, the result in assay [12] was inactive.
On to `O=C1c2ccccc2C(=O)c2c1ccc(O)c2O`, for which the results for the Potency in assay [3] and in assay [8] were 29.8 µM (active) and 7.5 µM (active), respectively. The compound was classed as inactive in assay [14] and in assay [12]. Moreover, the Potency entry in assay [5], in assay [6], in assay [7], in [10] and in assay [11] was “inactive” throughout.
As for `CC(=O)Nc1ccn(C2COC(COC(=O)c3ccccc3)O2)c(=O)n1` (stereo unspecified), the Potency entry in assay [1], in assay [2], in [3], in [4], in [6] and in [7] was “inactive” each time. Moreover, the Potency entry in [8], in assay [17], in assay [9], in assay [10], in assay [11] and in assay [13] was “inactive” in each case.
Take `CCCCCCCCC(=O)OCC(C)OC(=O)CCCCCCCC` (stereo unspecified): the Potency entry in assay [1], in assay [2], in [3], in [4], in assay [6] and in assay [7] was “inactive” each time. In addition, the Potency entry in assay [8], in [10], in [11] and in assay [13] was “inactive” each time. In assay [14], the result was inactive.
`O=c1[nH]nc(-c2ccc([N+](=O)[O-])o2)o1`: the Potency entry in assay [16], in assay [3], in assay [6], in assay [17], in [10] and in assay [11] was “inactive” throughout. Further, the Potency result in assay [15] and in [13] was “inactive” each time. The Potency in assay [9] was 54.5 µM (active). For the same compound, the outcome in assay [12] was inactive.
As to `Cc1ccc(S(=O)(=O)NC(=O)NC2CCCC2)cc1`, the Potency entry in assay [1], in [2], in [4], in [5], in assay [6] and in assay [7] was “inactive” throughout. Moreover, the Potency entry in assay [9], in assay [10], in [11] and in assay [13] was “inactive” each time. In addition, the compound was classed as inactive in assay [14] and in [12].
